{"source": "PubChem BioAssay (Tox21)", "key": {"[1]": {"test": "cAMP Responsive Elements (CRE) small molecule antagonists, cell-based qHTS assay: qHTS cell viability counter screen (AID 2060913); note: nearly all actives have a fitted effect of over 40% in size", "settings": "CRE-bla HEK293T viability, CellTiter-Glo luminescence, 5 h; series mostly up to 92.4 µM", "how_it_was_run": "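Cytotoxicity counter screen multiplexed with the CRE-bla antagonist read: HEK293T cells in DMEM with dialyzed FBS and 25 mM HEPES were treated 3 hrs under 0.25 uM final NKH477, then viability measured by CellTiter-Glo luminescence.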"}, "[2]": {"test": "cAMP Responsive Elements (CRE) small molecule agonists, cell-based qHTS assay: qHTS cell viability counter screen (AID 2060914); note: nearly all actives have a fitted effect of over 50% in size", "settings": "CRE-bla HEK293T viability, CellTiter-Glo luminescence, 5 h; series mostly up to 92.4 µM", "how_it_was_run": "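In the same wells as the reporter read, viability of CRE-bla HEK 293T cells was quantified by CellTiter-Glo luminescence after a 3 h compound exposure.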"}}, "note": "Inconclusive results are not listed. A call without a number means that no potency is given here. Activity calls are given as the source filed them. Calls come from the whole dose curve; as a rule, active = well fitted cell-killing curve with a large enough effect in the repeat runs; inconclusive = weak or mixed curves, or effect the other way; inactive = flat fitted curve, though single readings scatter."}
{"smiles": "O[C@@H](c1cc(C(F)(F)F)nc2c(C(F)(F)F)cccc12)[C@H]1CCCCN1", "values": [{"measurement": "Potency", "setting": "[1]", "result": "inactive"}, {"measurement": "Potency", "setting": "[2]", "result": "inactive"}]}
{"smiles": "C=C[Si](OCCOC)(OCCOC)OCCOC", "values": [{"measurement": "Potency", "setting": "[1]", "result": "inactive"}, {"measurement": "Potency", "setting": "[2]", "result": "inactive"}]}
{"smiles": "C=C(C)C(=O)OCCCCCCCCCC", "values": [{"measurement": "Potency", "setting": "[1]", "result": "inactive"}, {"measurement": "Potency", "setting": "[2]", "result": "inactive"}]}
